Experimental data reported in PubChem BioAssay (NCATS).
The source made the active and inactive calls. Calls follow the shape of the dose curve; as a rule, active = well fitted cell-killing curve with a large enough effect; inconclusive = small, poorly fitted or top-dose-only effect; inactive = flat fitted curve, though single readings scatter.

Experiment: MultiTox-Fluor Cytotoxicity Assay - LYMP1-003 - Live Cells (AID 962);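 also: 0% = DMSO only and full loss = 92 µM tetraoctylammonium bromide; cytotoxic hits lower the live-cell protease signal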
Details: LYMP1-003 lymphoblastoid cells, MultiTox-Fluor live-cell protease fluorescence; series mostly up to 92.2 µM; activity change, negative = fewer live cells: at the top concentration
Excerpt: NIH Chemical Genomics Center [NCGC]
NIH Molecular Libraries Screening Centers Network [MLSCN]
National Institutes of Environmental Health Sciences [NIEHS]
National Toxicology Program [NTP]
We have developed a 1536-well cell-based assay for quantitative high throughput screening (qHTS) against a number of cell lines to determine in vitro cytotoxicity of small molecules. This particular assay uses a human lymphoblastoid cell line (LYMP1-003) purchased from Coriell Institute.
NCGC Assay Protocol Summary:
The MultiTox-Fluor Cytotoxicity Assay (Promega) is a homogeneous method to simultaneously measure the relative number of live and dead cells in culture by detecting changes in cell membrane integrity. There are two fluorogenic peptide substrates in the assay reagent. Viable cells are determined when the cell-permeant substrate (GF-AFC) enters the cell and is cleaved by protease from live cells resulting in liberated fluorophore. This live-cell protease activity restricted to viable cells is proportional to cell number. The dead cells are determined by using fluorogenic cell-impermeant peptide substrate (bis-AAF-R110) which cleaved by dead cell proteases leaking from damaged cell membrane.
Using the MultiTox-Fluor Cytotoxicity Assay, the relative number of live cells was measured in the lymphoblastoid cell line with complete culture medium following compound treatment for 16 hours. The assay was performed in opaque black Kalypsys 1536-well plates. In the screen, tetraoctylammonium bromide was used as positive control. Library compounds were measured for their ability to cause acute toxicity in the cell line, as reflected by a decrease in live cell protease activity, in a concentration-dependent manner. […] AC50 values were determined from concentration-response data modeled with the standard Hill equation.
qHTS protocol for MultiTox-Fluor Cytotoxicity assay
[Step] [Parameter] [Value] [Description]
1. Reagent; 5 uL; 2500 lymphoblastoid cells/well
2. Time; 5 hr; 37 C incubation
4. Controls; 23 nL; Tetraoctylammonium bromide 6.4pM to 92 uM
5. Time; 16 hr; 37 C incubation
6. Reagent; 5 uL; MuliTox-Fluor Assay reagent
7. Time; 60 min; Room Temperature
8. Detection; live-cell fluorescence (Ex/Em=405/510); EnVision plate reader
Keywords: cell viability, cytotoxicity, lymphoblastoid cell line, fluorescence, NTPHTS, NTPHTS_NCGC, NIEHS, EPA, DSSTox, MLSMR, MLSCN, NIH Roadmap, qHTS, NCGC

SMILES | activity change, negative = fewer live cells
Clc1cc(Cl)cc(Cl)c1 | -2.37% (inactive)
O=C1OC(=O)c2c(Br)c(Br)c(Br)c(Br)c21 | 3.62% (inactive)
CC(C)c1ccccc1 | -8.96% (inactive)
CC(C)(O)C(=O)O | -8.09% (inactive)
CCC(C)=O | -5.47% (inactive)
CC(C)(O)CCC(C)(C)O | -8.44% (inactive)
O=C(O)/C=C/C(=O)O | -5.54% (inactive)
CC(C)=C1CCC(C)CC1=O (stereo not given) | -4.78% (inactive)
O=[N+]([O-])c1ccc(Cl)cc1Cl | 2.23% (inactive)
Cc1cc(C)cc(N)c1 | -1.84% (inactive)
CCCCCCO | -1.57% (inactive)
O=C(O)CNC(=O)c1ccc(CO)o1 | -5.15% (inactive)
CCc1ccccc1 | 3.68% (inactive)
CCc1ccccc1O | -2.52% (inactive)
Cc1ccccc1C(=O)O | -5.07% (inactive)
O=Cc1c(Cl)cccc1Cl | -0.352% (inactive)
C[C@@H]1CC2(OC[C@]3(C)O[C@H]23)O[C@H]2C[C@@]3(C)[C@@H]4CC[C@H]5C(C)(C)C(O[C@@H]6OC[C@@H](O)[C@H](O)[C@H]6O)CC[C@@]56C[C@@]46CC[C@]3(C)[C@@H]12 (stereo not given in full) | -4.04% (inactive)
[O-]/[N+](=N\O)c1ccccc1 | 3.34% (inactive)
O=c1[nH][nH]c(=O)c2cc([N+](=O)[O-])ccc12 | -17.9% (inactive)
COc1ccc(N)c(C)c1 | -8.17% (inactive)

SMILES | activity change, negative = fewer live cells
Cc1ccco1 | -0.433% (inactive)
c1ccc2n[nH]nc2c1 | -11.9% (inactive)
O=C(O)c1cc(Cl)cc(Cl)c1 | -6.14% (inactive)
C=C(C)C1CC=C(C)C(OC(C)=O)C1 (stereo not given) | -1.85% (inactive)
O=C(O)c1ccc(Cl)cc1Cl | -2.74% (inactive)
Cc1ccc2c(c1[N+](=O)[O-])C(=O)c1ccccc1C2=O | -21.3% (inactive)
CNc1ccc([N+](=O)[O-])cc1 | -20.2% (inactive)
Nc1cccc(C(F)(F)F)c1 | -2.37% (inactive)
CC(C)(C)OCC1CO1 (stereo not given) | -5.55% (inactive)
Clc1ccccn1 | -6.04% (inactive)
Nc1ccc(Cl)cc1[N+](=O)[O-] | -2% (inactive)
Nc1cc(Cl)c(N)c(Cl)c1 | -8.52% (inactive)
CCCCC=O | 0.874% (inactive)
Cc1ccc(N(C)C)cc1 | -5.94% (inactive)
CCCCOCCOCCSC#N | -4.49% (inactive)
Fc1ccccc1 | -2.55% (inactive)
CC(=O)OC(C)C | -6.15% (inactive)
O=[N+]([O-])c1ccc2nc[nH]c2c1 | -4.46% (inactive)
C=Cc1ccccn1 | -0.101% (inactive)
O=C(O)c1ccccc1[N+](=O)[O-] | -1.26% (inactive)
